The list is not random: actives were taken first. Their share in the collection is about 2.2%.
KLK7 zymogen act: proKLK7 zymogen activators, primary screen, biochemical, fluorescence intensity | Kallikrein-7 (Homo sapiens), P49862 | activation, % at 7 µM | 370,000 compounds, 0.9% hits | purified proKLK7, EDANS-DABCYL substrate fluorescence; 100% is mature enzyme control, 0% vehicle;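 active = activation above the mean of all tested compounds plus 3 SD, computed per campaign excluding outliers beyond control limits, cut at about 13% in these data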
Target sequence (P49862 whole entry, looked up): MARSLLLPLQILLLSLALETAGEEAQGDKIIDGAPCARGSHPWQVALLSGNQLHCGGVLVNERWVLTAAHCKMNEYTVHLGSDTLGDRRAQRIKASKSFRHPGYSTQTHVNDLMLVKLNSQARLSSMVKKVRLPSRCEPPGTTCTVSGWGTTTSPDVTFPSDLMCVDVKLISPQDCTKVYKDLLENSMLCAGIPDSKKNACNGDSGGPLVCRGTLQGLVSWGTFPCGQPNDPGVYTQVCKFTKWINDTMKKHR
GC-B act: human GC-B receptor activators, primary screen, HEK293 GC-B cells, cGMP TR-FRET, EC30 CNP; Atrial natriuretic peptide receptor 2 (Homo sapiens), P20594; 0% at EC30 CNP, 100% saturating CNP; activation, % at 10 µM; 370,000 compounds, 0.11% hits; AID 1920062, 2024;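 active = activation at 10 µM reaching about 35% in either raw or pattern-adjusted values, limit read from the data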
GC-A act: GC-A stimulated cGMP production enhancers – HEK293 GC-A cells, cGMP TR-FRET, EC30 ANP, primary screen; Atrial natriuretic peptide receptor 1 (Homo sapiens), P16066; 370,000 compounds, 0.14% hits; activation, % at 10 µM; AID 1671463, 2021; 0% at EC30 ANP, 100% saturating ANP; in the data active = activation above about 40%
ADAM17 inh: ADAM17 inhibitors, primary screen, biochemical, QFRET; AID 720648, 2013; Disintegrin and metalloproteinase domain-containing protein 17 (Homo sapiens), P78536; recombinant ADAM17, EDANS/DABCYL FRET peptide cleavage; inhibition, % at 6.95 µM; 370,000 compounds, 0.83% hits;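 active = inhibition above the mean of compounds lying between control limits plus 3 SD, set per campaign, cut at about 8.5% in these data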
ADAM10 inh: human ADAM10 inhibitors, primary screen, biochemical, QFRET, HTS. 370,000 compounds, 0.62% hits. AID 720582, 2013. recombinant ADAM10, EDANS/DABCYL FRET peptide cleavage, 3 h. Disintegrin and metalloproteinase domain-containing protein 10 (Homo sapiens), O14672. inhibition, % at 7 µM;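 active = inhibition above a per-campaign cutoff equal to the mean of compounds falling between control-based bounds plus 3 SD, cut at about 20% in these data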
proKLK7 act conf: proKLK7 zymogen activators, confirmation, biochemical, fluorescence intensity, triplicate; AID 686949, 2013; activation, % at 7 µM; purified proKLK7, EDANS-DABCYL substrate fluorescence; scaled: vehicle 0, mature enzyme 100; 3,200 compounds, 68% hits; shares compounds with KLK7 zymogen act;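 active = activation, as change over the incubation, above the mean of all tested compounds plus 3 SD, cut at about 13% in these data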
EDANS-DABCYL int: EDANS-DABCYL substrate optical interference, artefact control for kallikrein-7 zymogen activator project, biochemical, fluorescence intensity, high throughput. no enzyme, 4 h; solvent 0%, active enzyme control 100%. 3,200 compounds, 80% hits. activation, % at 7 µM. shares compounds with KLK7 zymogen act. AID 686952, 2013;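 active = activation above the all-compound mean plus 3 SD, ignoring values outside control-based bounds, cut at about 4.8% in these data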;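 note: value is the 4 h activation minus the activation read at time zero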
K7 EDANS ctr: counter-screen for kallikrein-7 activators: EDANS-DABCYL interference, dose response | EC50, µM | 250 compounds, 20% hits | shares compounds with KLK7 zymogen act | EDANS-DABCYL peptide fluorescence interference, no enzyme;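 active = compounds that raise the fluorescence signal in this interference counterscreen, with EC50 at or below 10 µM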;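 note: intact quenched peptide substrate alone read at 355 nm excitation and 520 nm emission; signal is fluorescence gain from T0 to T4 after four hours at room temperature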
ADAM10 confirm: human ADAM10 inhibitors, confirmation, biochemical, QFRET, triplicate; 2,100 compounds, 1% hits; shares compounds with ADAM10 inh; ADAM10 QFRET peptide cleavage, EDANS fluorescence; inhibition, % at 6.95 µM;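 active = inhibition above about 20% chosen separately for each screening run, limit read from the data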
ADAM17 ctr: ADAM17 inhibitors, counter-screen for ADAM10 exosite inhibitor project, biochemical, QFRET, high throughput; 2,100 compounds, 0.5% hits; inhibition, % at 6.95 µM; AID 743214, 2013; shares compounds with ADAM10 inh; ADAM17 QFRET peptide cleavage, EDANS fluorescence;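 active = mean triplicate inhibition above the solvent-only control wells' mean plus 3 SD, cut at about 12% in these data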
ADAM10 ctr: ADAM10 inhibitors, counter-screen for ADAM17 exosite inhibitor project, biochemical, FRET, human ADAM10; shares compounds with ADAM17 inh; recombinant ADAM10, EDANS/DABCYL FRET peptide cleavage, 3 h; inhibition, % at 6.95 µM; 2,900 compounds, 47% hits;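 active = mean inhibition over the triplicate runs exceeds the activity threshold set in the earlier primary screen, cut at about 20% in these data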
ADAM17 confirm: ADAM17 inhibitors, hit retest, confirmation, biochemical, QFRET peptide cleavage; 2,900 compounds, 65% hits; inhibition, % at 6.95 µM; shares compounds with ADAM17 inh; recombinant ADAM17, EDANS/DABCYL QFRET peptide cleavage;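 active = mean inhibition across replicates above the hit cutoff set in the primary screen, cut at about 8.5% in these data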
Each line names hits and unclear results; the compound was inactive in the other large screens (follow-up assays come after a bar, where shown); ! = not active in a repeat.

CCN(CC)S(=O)(=O)c1cc([N+](=O)[O-])ccc1NNC(=O)Nc1ccccc1OC	ADAM17 inh 10, ADAM10 inh 26 | ADAM10 confirm inactive | ADAM17 ctr inactive | ADAM10 ctr inactive | ADAM17 confirm inactive
CCOc1ccc(/C=C(\C)C(=O)c2c(C)cc(C)[nH]c2=O)cc1	KLK7 zymogen act 27.8, ADAM10 inh 19.8 | proKLK7 act conf inactive | EDANS-DABCYL int inactive | ADAM10 confirm inactive | ADAM17 ctr inactive
OC(c1ccccc1)(c1nc(-c2ccc3ccccc3c2)cs1)C(F)(F)F (stereo not given)	none
CC(C)C(=O)N1CCC(Oc2cccnc2)CC1	none
Cc1ccc(S(=O)(=O)N(CC(=O)N=Nc2c(O)[nH]c3ccccc23)c2ccc(C)c(C)c2)cc1	ADAM17 inh 8.9, ADAM10 inh 23 | ADAM10 confirm inactive | ADAM17 ctr inactive | ADAM10 ctr 26 | ADAM17 confirm 18
O=C(COc1ccccc1)Nc1cccc(-c2cn3cccnc3n2)c1	none
O=C1OCCN1C(=O)[C@H]1[C@H](c2ccc([N+](=O)[O-])cc2)C(c2ccc(F)cc2)=NN1c1ccccc1	ADAM17 inh 9.0, ADAM10 inh 21 | ADAM10 confirm inactive | ADAM17 ctr inactive | ADAM10 ctr 36 | ADAM17 confirm 17
COc1ccc(C(C)=O)cc1CC1(C)C(=O)Nc2ccc(-c3cccc(C(F)(F)F)c3)cc21 (stereo not given)	ADAM17 inh 9.8, ADAM10 inh 27 | ADAM10 confirm inactive | ADAM17 ctr inactive | ADAM10 ctr 24 | ADAM17 confirm 14
COc1ccc(C2CC(c3ccccc3)=NN2C(=O)COC(=O)c2cccnc2Cl)cc1 (stereo not given)	ADAM17 inh 8.9, ADAM10 inh 20 | ADAM10 confirm inactive | ADAM17 ctr inactive | ADAM10 ctr inactive | ADAM17 confirm 9.3
COc1ccc(NC(=O)c2cc3c(=O)n4ccccc4nc3n2C)c(OC)c1	none
COc1ccc(/C=N\NC(=O)CN2CCN(Cc3ccccc3)CC2)cc1OCc1ccccc1	none
CC(Oc1ccccc1)c1ccnc2nc(/N=C/N(C)C)nn12 (stereo not given)	none
COC(=O)c1ccc(CN(c2ccccn2)S(=O)(=O)c2ccccc2)cc1	none
COc1ccc(CCNC(=O)CSc2nc(N)c(C#N)c(-c3cccs3)c2C#N)cc1OC	KLK7 zymogen act 22.2, ADAM17 inh 8.9 | proKLK7 act conf 35.1 | EDANS-DABCYL int 40.6 | ADAM10 ctr inactive | ADAM17 confirm inactive
CCCCc1cc(=O)oc2c(CN3CCN(C)CC3)c(O)ccc12	KLK7 zymogen act 53 | proKLK7 act conf 70 | EDANS-DABCYL int 75
Cc1ccccc1C(=O)N(C)[C@H]1C[C@H]2c3[nH]c4c(-c5ccccc5)cccc4c3CCN2C(=O)[C@H]1[C@H](C)O	none
CCCn1c(/C=C/c2cc[n+](C)cc2)nc2ccccc21	KLK7 zymogen act 50 | proKLK7 act conf 61 | EDANS-DABCYL int 72
C#CCNC(=O)C[C@@H]1C(=O)N(Cc2ccc(OC)cc2)/C2=C/CCCCC[C@@]21C(=O)OCC	none
COc1ccc(Cn2c(NC(=O)c3ccccc3)nc(Cc3ccccc3)c2Cc2ccccc2)cc1	none
Cc1cccc(C(=O)N=c2c(C#N)cc3c(=O)n4cccc(C)c4nc3n2Cc2ccco2)c1	KLK7 zymogen act 27 | proKLK7 act conf 16 | EDANS-DABCYL int inactive | K7 EDANS ctr inactive
Cc1ccc(-n2[nH]c(C)c(C=Nc3ccc4[nH]c(=O)[nH]c4c3)c2=O)cc1	KLK7 zymogen act 379 | proKLK7 act conf 443 | EDANS-DABCYL int 407
CCC(=O)OCc1cc(=O)oc2ccc3ccccc3c12	KLK7 zymogen act 22 | proKLK7 act conf inactive | EDANS-DABCYL int inactive
CCOc1cc(/C=C/c2ccc3cccc([N+](=O)[O-])c3n2)cc(Cl)c1O	ADAM17 inh 15, ADAM10 inh 25 | ADAM10 confirm inactive | ADAM17 ctr inactive | ADAM10 ctr inactive | ADAM17 confirm inactive
Cc1ccc2[nH]c3c(=O)n(CCN4CCNCC4)cnc3c2c1	none
CSC1=C(C#N)C(c2ccc(Cl)cc2)C2=C(CC(C)(C)CC2=O)N1 (stereo not given)	none
O=C(CSC1CS(=O)(=O)c2cc([N+](=O)[O-])ccc21)NNC(=O)c1ccccc1 (stereo not given)	ADAM10 inh 24 | ADAM10 confirm inactive | ADAM17 ctr inactive
Cc1ccc(S(=O)(=O)N(C)[C@H]2C[C@H]3c4[nH]c5cccc(-c6ccccc6)c5c4CCN3C(=O)[C@H]2[C@H](C)O)cc1	none
CCCC[C@@H]1C(=O)N2N=Cc3cscc3[C@H]2N2N=Cc3cscc3[C@@H]12	none
COC(=O)CCSc1nc(N2CCOCC2)c2c(c1C#N)CC(C)(C)OC2	none
CCc1ccccc1NC(=O)CSc1nc2n[nH]c(C)c2c(=N)n1-c1ccc(OC)cc1	KLK7 zymogen act 31.4, ADAM17 inh 11.9 | proKLK7 act conf 20.2 | EDANS-DABCYL int 16.1 | K7 EDANS ctr 3.27 | ADAM10 ctr inactive | ADAM17 confirm 9.0
O=[N+]([O-])c1ccc(-c2nc(Nc3cccc(O)c3)c3ccccc3n2)cc1	ADAM17 inh 13, ADAM10 inh 31 | ADAM10 confirm inactive | ADAM17 ctr inactive | ADAM10 ctr 34 | ADAM17 confirm 17
C#CCN1C(C(=O)OC)CN(CCCCCC)CCS1(=O)=O (stereo not given)	none

Source: PubChem
